# Measurements from ChEMBL document CHEMBL4808148, “HDAC6 screening dataset using tau-based substrate in an enzymatic assay yields selective inhibitors and activators” (2021).
# The campaign covered roughly 5,600 compounds. About 390 (7%) showed an effect of 50% or more. The entries come from a sample that favours strong results as a whole.
# Target: T1, Protein deacetylase HDAC6 (Homo sapiens) (UniProt Q9UBN7)
# T1 sequence (whole entry): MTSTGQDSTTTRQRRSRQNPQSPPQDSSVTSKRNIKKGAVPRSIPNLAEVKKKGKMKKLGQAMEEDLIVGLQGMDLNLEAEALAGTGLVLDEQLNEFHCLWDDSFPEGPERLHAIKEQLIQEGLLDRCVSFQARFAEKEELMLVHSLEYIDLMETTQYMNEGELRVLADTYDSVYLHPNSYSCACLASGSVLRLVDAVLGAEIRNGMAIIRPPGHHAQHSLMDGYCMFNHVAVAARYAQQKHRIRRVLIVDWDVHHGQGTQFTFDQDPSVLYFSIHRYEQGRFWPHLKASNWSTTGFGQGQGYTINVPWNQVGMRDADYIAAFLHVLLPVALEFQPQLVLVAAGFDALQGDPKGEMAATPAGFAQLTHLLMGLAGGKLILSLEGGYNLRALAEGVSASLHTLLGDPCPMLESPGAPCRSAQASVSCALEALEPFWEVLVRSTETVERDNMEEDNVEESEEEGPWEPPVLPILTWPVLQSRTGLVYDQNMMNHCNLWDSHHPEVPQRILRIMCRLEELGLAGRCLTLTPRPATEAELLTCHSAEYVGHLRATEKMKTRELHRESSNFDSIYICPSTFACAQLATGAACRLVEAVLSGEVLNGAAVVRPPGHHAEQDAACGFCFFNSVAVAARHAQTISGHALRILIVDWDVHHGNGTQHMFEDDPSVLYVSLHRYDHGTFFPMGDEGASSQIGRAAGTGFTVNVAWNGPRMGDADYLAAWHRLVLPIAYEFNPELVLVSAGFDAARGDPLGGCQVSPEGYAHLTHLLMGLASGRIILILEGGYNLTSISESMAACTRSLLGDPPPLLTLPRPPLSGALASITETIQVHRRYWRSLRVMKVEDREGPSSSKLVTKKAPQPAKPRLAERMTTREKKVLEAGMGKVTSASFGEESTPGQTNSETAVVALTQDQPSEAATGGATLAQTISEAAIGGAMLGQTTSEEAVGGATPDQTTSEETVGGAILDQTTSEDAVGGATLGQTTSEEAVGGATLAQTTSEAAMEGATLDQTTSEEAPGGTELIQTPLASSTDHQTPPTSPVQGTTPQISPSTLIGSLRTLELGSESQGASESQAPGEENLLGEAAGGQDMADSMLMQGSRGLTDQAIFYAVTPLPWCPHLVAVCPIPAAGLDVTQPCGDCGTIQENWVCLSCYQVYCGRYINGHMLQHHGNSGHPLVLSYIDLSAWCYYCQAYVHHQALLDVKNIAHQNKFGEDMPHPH
# Settings: at 10 µM
row,Compound,inhibition [%]
1,O=C(O)C1CCC(c2cc3cccnc3c(-c3cccc(F)c3)n2)CC1 (stereo unspecified),-5.88
2,CNC1CC(c2ccc(Cl)c(Cl)c2)c2ccccc21 (stereo unspecified),30.3
3,Nc1nc(OCc2cc(Br)cs2)c2[nH]cnc2n1,65.4
4,O=C(O)CCc1ccc(NCc2cccc3c2CCCN3CCOc2ccccc2)cc1F,8.07
5,CCc1c2c(nc3ccc(OC(=O)N4CCC(N5CCCCC5)CC4)cc13)-c1cc3c(c(=O)n1C2)COC(=O)[C@]3(O)CC,-2.26
6,C[S+](CC[C@H](N)C(=O)[O-])C[C@H]1O[C@@H](n2cnc3c(N)ncnc32)[C@H](O)[C@@H]1O (stereo partly specified),5.35
7,CCCCCCCCCCCCCCCCCC[S+](CCC)c1ccccc1C(=O)OCC (stereo unspecified),21
8,CCC[N+]12C3C[C@H](C4C(O)[C@]5(C[C@@H]41)c1ccccc1N(C)[C@@H]35)[C@H](CC)[C@H]2O (stereo partly specified),26.3
9,CCOC(=O)c1c(/C(C#N)=C\N)c2ccc(Cl)c(Cl)c2n1C,0.46
10,CN(C)CCC=C1c2ccccc2CCc2ccccc21,60.4
11,CCOC(=O)c1ccc(N(C)c2csc(-c3ccccc3)n2)cc1,30.7
12,C#CC[C@H](c1nc2cc(Cl)ccc2c(=O)n1Nc1ccccc1)N(CCCN)C(=O)c1cccc(Cl)c1F,11.7
13,NCC1CC(=O)N(Cc2ccccc2)C1 (stereo unspecified),0.62
14,Cn1c(/C=C/C(=O)NO)ccc1/C=C/C(=O)c1cccc(F)c1,98.6
15,COC(=O)c1ccc2c(c1)nc(NC(=O)c1ccccc1)n2CCCc1ccccc1,-9.35
16,O=c1c2ccccc2[se]n1-c1ccccc1,107
17,c1cc(Nc2cc(C3CC3)n[nH]2)nc(Nc2ccc3[nH]cnc3c2)n1,77.3
18,CCOc1cc(/C=C2/C(=O)N(c3ccccc3)N=C2C)cc(Cl)c1OCC(=O)OC,101
19,O=C(NCCN1CCC2(CC1)C(=O)NCN2c1cccc(F)c1)c1ccc(F)c(F)c1,7.38
20,CCOc1nc2c(N)ncnc2n1CC,7.36
21,O=C(/C=C/c1ccc2ccccc2n1)c1ccncc1,91.9
22,COC(=O)N1CC[C@@H]2[C@H]1CCC[C@@]2(O)C#Cc1cccc(C)c1,29.3
23,C[C@@H](N[C@H]1CCCC[C@@H]1NC(=O)c1ccc(Cl)cc1)c1cccc2ccccc12,18.9

row,Compound,inhibition [%]
1,CCCC(=O)c1cc(F)ccc1OCC(O)CNC(C)(C)C (stereo unspecified),-1.16
2,CCOc1cc2ncc(C#N)c(Nc3ccc(F)c(Cl)c3)c2cc1NC(=O)/C=C/CN(C)C,36.7
3,CC(=O)Nc1ccc(Cc2ccc(NC(C)=O)cc2)cc1,37.1
4,CCNCc1cc(C(C)(C)C)c(O)c(C(C)(C)C)c1,36.2
5,CS(=O)(=O)c1ccc(Cn2c3c(c4cc(F)cc(F)c42)CCCC3CC(=O)O)cc1 (stereo unspecified),-7.09
6,O=C1c2ccccc2-c2c(NCCc3ccccc3)c(=O)[nH]c3cccc1c23,14.4
7,CN1CCN(c2cccc3[nH]c(=O)oc23)CC1,26.1
8,COc1ccc2nc3ccc(Cl)cc3c(SCCCN)c2c1,31.8
9,CCCCN(CC)c1c([N+](=O)[O-])cc(C(F)(F)F)cc1[N+](=O)[O-],10.6
10,COC1[C@@H](O)[C@@H](O)C(O)[C@H](O)[C@H]1O (stereo partly specified),-3.32
11,CC(C)(C)c1cc(C(C)(C)C)c2c(c1)C(O)(C(F)(F)F)C(=O)O2 (racemic),-6.8
12,Cc1c[nH]c2ncnc(N3CCC(CN)(C(=O)Nc4cccc(OC(=O)N(C)C)c4)CC3)c12,25.2
13,C[C@@H]1CN(CCCn2c3ccccc3c3ccccc32)C[C@H](C)N1,1.8
14,CC(CNC1CCCCC1)OC(=O)c1ccccc1 (stereo unspecified),34.8
15,Cc1nc(Cn2cnc3c2c(=O)n(C)c(=O)n3C)no1,24.3
16,N#Cc1ccc(N2N=C3c4ccc(C(=O)O)cc4CC[C@@H]3[C@@H]2C2CCCC2)cc1Cl,20.4
17,CN1C(=O)N(c2ccc(C#N)c(C(F)(F)F)c2)C(=O)[C@]1(CO)c1ccccc1,40.5
18,COc1cccc(CN2C[Si](C)(C)O[Si](C)(C)C2)c1,9.47
19,Nc1ccn([C@H]2CO[C@@H](CO)S2)c(=O)n1,9.97
20,C[C@H](N)C(=O)NCC(=O)N[C@H]1CSSC[C@@H](C(=O)O)NC(=O)[C@H](CO)NC(=O)[C@H]([C@@H](C)O)NC(=O)[C@H](Cc2ccccc2)NC(=O)[C@H]([C@@H](C)O)NC(=O)[C@H](CCCCN)NC(=O)[C@H](Cc2c[nH]c3ccccc23)NC(=O)[C@H](Cc2ccccc2)NC(=O)[C@H](Cc2ccccc2)NC(=O)[C@H](CC(N)=O)NC(=O)[C@H](CCCCN)NC1=O,15.2
21,C[C@]12CCC(=O)C=C1CC[C@@H]1[C@@H]2[C@@H](O)C[C@]2(C)C(=O)CC[C@@H]12,-0.5
22,CN[C@@H]1Cc2cccc3[nH]c(=O)n(c23)C1,4.82
23,O=C(Nc1ccc(Br)cc1)c1cc(Br)cc(Br)c1O,100
